For 4 molecules, outcome and AC50 results are on record in PubChem BioAssay (EPA / NIEHS).

Each structure is given as a SMILES string. Inconclusive results are not listed. Active and inactive are the calls of the source. Rule for the calls, unless noted: active = hit-call score of the fitted dose curve at least 0.9, where 1 is the maximum; inactive = score below 0.9.

Assay [1] has as its target Aryl hydrocarbon receptor (Homo sapiens) (UniProt P35869). Description: ATG_Ahr_CIS: Attagene CIS-FACTORIAL HepG2 Assay for human Aryl Hydrocarbon Receptor (Ahr) (AID 2282930). As to conditions: HepG2 AhR cis-factorial reporter transcription; actives raise or lower the signal. Put shortly:
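Reporter mRNA levels, quantified by RT-PCR and fluorescent capillary electrophoresis, reflect endogenous AhR transcriptional activity in HepG2 cells carrying transfected cis-promoter reporter constructs. Readout at 24 h post-dose; gain or loss fitted against DMSO baseline.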

Assay [2] addresses Hypoxia-inducible factor 1-alpha (Homo sapiens) (UniProt Q16665). Nature of the assay: ATG_HIF1a_CIS: Attagene CIS-FACTORIAL HepG2 Assay for human Hypoxia Inducible Factor 1 (HIF1A) (AID 2282951). As to conditions: HepG2 Attagene cis-factorial HIF1a reporter transcription; actives raise or lower the signal. In outline:
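HepG2 cells transiently transfected with multiplexed cis-promoter reporter units; reporter mRNA read 24 h after dosing by RT-PCR, 6-FAM primer-extension labelling, HpaI digestion and capillary electrophoresis. Bidirectional fit versus DMSO baseline.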

For assay [3], the target named is Transcription factor Sp1 (Homo sapiens) (UniProt P08047). Description: ATG_Sp1_CIS: Attagene CIS-FACTORIAL HepG2 Assay for human Specificity Protein 1 (Sp1) (AID 2282961). As to conditions: HepG2 Sp1 cis-reporter transcription, actives raise or lower the signal. In outline: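 HepG2 cells transiently transfected with multiple reporter transcription units driven by cis-regulatory elements; Sp1-responsive reporter mRNA measured 24 h after dosing by RT-PCR and capillary electrophoresis fluorescence, fitted bidirectionally against DMSO baseline.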

Assay [4] concerns the target Signal transducer and activator of transcription 3 (Homo sapiens) (UniProt P40763). Description: ATG_STAT3_CIS: Attagene CIS-FACTORIAL HepG2 Assay for human Signal Transducer and Activator of Transcription 3 (STAT3) (AID 2282963). As to conditions: HepG2, Attagene cis-factorial STAT3 reporter transcription; actives raise or lower the signal. Put shortly: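 Readout is reporter transcript quantified by RT-PCR and capillary electrophoresis, with 6-FAM primer extension and HpaI digestion. Total RNA is taken 24 h after dosing transiently transfected HepG2 carrying cis-regulated reporter units. Bidirectional fit against DMSO.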

A short description of assay [5]: ATG_TCF_b_cat_CIS: Attagene CIS-FACTORIAL HepG2 Assay for human T-Cell-Factor with beta-catenin (TCF/b-cat) (AID 2282965). The following applies: HepG2 TCF/beta-catenin cis-reporter transcription, actives raise or lower the signal. Put shortly: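 Endogenous TCF/LEF activity read as reporter transcript level via RT-PCR and capillary electrophoresis fluorescence in transfected HepG2, 24 h exposure; gain or loss of signal fitted against DMSO controls.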

A short description of assay [6]: ATG_TAL_CIS: Attagene CIS-FACTORIAL HepG2 Assay for human TAL Basal Promoter (AID 2282966).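 Note: background control endpoint measuring basal TAL promoter reporter mRNA not a specific factor.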 The following applies: HepG2 Attagene cis-factorial TAL promoter reporter; actives raise or lower the signal. In outline:
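Endogenous transcription-factor activity is sensed in HepG2 cells through transfected cis-promoter reporter constructs. After 24 h dosing, reporter transcripts are quantified by RT-PCR and capillary electrophoresis. Gain or loss of signal is fitted relative to DMSO.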

The nature of assay [7]: ATG_TGFb_CIS: Attagene CIS-FACTORIAL HepG2 Assay for human Transforming Growth Factor (TGF) (AID 2282967). As to conditions: HepG2 Attagene CIS TGFb reporter, mRNA transcription; actives raise or lower the signal. In outline:
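HepG2 cells transiently transfected with cis-promoter-driven multiplexed reporter units; 24 h compound exposure. Reporter mRNA measured by RT-PCR, 6-FAM labeling, HpaI digestion and capillary electrophoresis; bidirectional fit versus DMSO baseline.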

The nature of assay [8]: ATG_VDRE_CIS: Attagene CIS-FACTORIAL HepG2 Assay for human Vitamin D Receptor Element (VDRE) (AID 2282968). The following applies: HepG2 VDRE cis-reporter transcription, actives raise or lower the signal. In outline:
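Readout is VDRE-driven reporter mRNA reflecting endogenous factor activity in human HepG2 cells, sampled 24 h post-dose. Quantification used labelled RT-PCR products separated by capillary electrophoresis; bidirectional analysis relative to DMSO.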

The target of assay [9] is X-box-binding protein 1 (Homo sapiens) (UniProt P17861). Nature of the assay: ATG_Xbp1_CIS: Attagene CIS-FACTORIAL HepG2 Assay for human X-box Binding Protein 1 (XBP1) (AID 2282972). As to conditions: HepG2 XBP1 cis-element reporter, Attagene multiplex; actives raise or lower the signal. In outline: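 Read-out: fluorescent reporter mRNA fragments resolved by capillary electrophoresis after RT-PCR. Human HepG2 liver cells carried transfected cis-promoter reporter units and were exposed to chemicals for 24 hours. Gain or loss of signal fitted relative to DMSO baseline.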

Assay [10] is described as follows: ATG_M_32_TRANS: Attagene TRANS-FACTORIAL HepG2 Assay for M32 Transcription Factor (Internal Marker) (AID 2282984; active = hit-call score of the fitted dose curve at least 0.9, where 1 is the maximum). The following applies: HepG2 Attagene TRANS M32 internal marker reporter. Put shortly:
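Internal background reporter in transfected HepG2: after 24 h chemical exposure, RNA reverse-transcribed, reporter cDNA amplified, fluorescently labelled and HpaI-cut, then sized by capillary electrophoresis. Gain of signal fitted against DMSO control.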

The target of assay [11] is Transcriptional activator Myb (Homo sapiens) (UniProt P10242). Nature of the assay: ATG_Myb_CIS: Attagene CIS-FACTORIAL HepG2 Assay for human Myeloblastosis (Myb) Proto-Oncogene Transcription Factor (AID 2282986). As to conditions: HepG2 Attagene CIS-FACTORIAL Myb reporter transcription; actives raise or lower the signal. In outline: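 HepG2 cells were transiently transfected with cis-regulated multiple reporter transcription units reflecting endogenous Myb activity, then exposed to compound for 24 hours. Reporter mRNA was measured by RT-PCR with capillary electrophoresis; bidirectional fitting versus DMSO baseline.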

Assay [12] is described as follows: ATG_NFI_CIS: Attagene CIS-FACTORIAL HepG2 Assay for human Nuclear Factor I (NFI) (AID 2282989). The following applies: HepG2 cis-regulatory reporter, NFI response element transcription; actives raise or lower the signal. Put shortly:
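HepG2 cells transiently transfected with cis-element-driven multiplexed reporter transcription units, dosed for 24 h. Reporter mRNA quantified by RT-PCR, fluorescent labelling, HpaI digestion and capillary electrophoresis; bidirectional fit versus DMSO baseline.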

The target in assay [13] is Myc proto-oncogene protein (Homo sapiens) (UniProt P01106). Description: ATG_Myc_CIS: Attagene CIS-FACTORIAL HepG2 Assay for human Myelocytomatosis (Myc) Proto-Oncogene Transcription Factor (AID 2282990). As to conditions: HepG2, Attagene cis-reporter transcription factor activity; actives raise or lower the signal. Put shortly:
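After 24 h chemical treatment of HepG2 cells carrying multiplexed cis-regulated reporter constructs, reporter transcripts quantified by RT-PCR and capillary electrophoresis of fluorescent fragments. Gain or loss fitted against DMSO baseline.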

Assay [14] is described as follows: ATG_NRF2_ARE_CIS: Attagene CIS-FACTORIAL HepG2 Assay for human Nuclear Factor Erythroid 2 Related Factor 2 (NFR2) response to Antioxidant Response Elements (ARE) (AID 2282992). As to conditions: HepG2 Attagene ARE/NRF2 reporter, transcription factor activity; actives raise or lower the signal. Put shortly: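 Readout: reporter mRNA quantified by RT-PCR plus FAM-labelled primer extension, HpaI digestion and capillary electrophoresis, 24 h after dosing transfected HepG2 cells. Gain or loss of signal is fitted bidirectionally against DMSO baseline.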

A short description of assay [15]: ATG_Oct_MLP_CIS: Attagene CIS-FACTORIAL HepG2 Assay for human Octamer-Binding Transcription Factor (Oct) (AID 2282993). The following applies: HepG2 Attagene cis-factorial Oct reporter, mRNA; actives raise or lower the signal. In outline: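 HepG2 cells transiently transfected with cis-promoter-driven multiplexed reporter transcription units, dosed for 24 h. Reporter mRNA quantified by RT-PCR, fluorescent labelling, HpaI digestion and capillary electrophoresis; bidirectional fits versus DMSO baseline.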

The target in assay [16] is Cellular tumor antigen p53 (Homo sapiens) (UniProt P04637). Nature of the assay: ATG_p53_CIS: Attagene CIS-FACTORIAL HepG2 Assay for human p53 Transcription Factor (AID 2282994). The following applies: HepG2 p53 cis-element reporter, Attagene mRNA; actives raise or lower the signal. Put shortly:
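Read-out: reporter mRNA by RT-PCR plus capillary electrophoresis with fluorescence detection. Human HepG2 liver cells carried transfected multi-reporter cis-element constructs, dosed 24 h. Gain or loss of signal fitted bidirectionally against DMSO control.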

Assay [17] concerns the target Peroxisome proliferator-activated receptor gamma (Homo sapiens) (UniProt P37231). Description: ATG_PPARg_TRANS: Attagene TRANS-FACTORIAL HepG2 Assay for human Peroxisome Proliferator-activated Receptor-gamma (PPARg) (AID 2283007; active = hit-call score of the fitted dose curve at least 0.9, where 1 is the maximum). In outline:
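HepG2 cells transiently transfected with multiplexed GAL4-UAS reporter units and exogenous chimeric NR-Gal4 proteins; reporter mRNA quantified after 24 h compound exposure by RT-PCR, fluorescent labelling, HpaI digestion and capillary electrophoresis; gain-of-signal fitted versus DMSO baseline.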

For assay [18], the target named is Cellular tumor antigen p53 (Homo sapiens) (UniProt P04637). Description: TOX21_p53_BLA_p4_ratio: Tox21 HCT-116 p53 Agonism Beta-lactamase Assay, Ratio, Phase 4 (AID 2283601; active = hit-call score of the fitted dose curve at least 0.9, where 1 is the maximum). In outline: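 Signal is the blue/green (460nm/530nm) ratio of cleaved versus uncleaved CCF4-AM substrate, read after 2 h substrate loading. Cells were HCT116 carrying the p53-responsive beta-lactamase reporter, dosed 16 h at 37C, 5% CO2; CellTiter-Glo measured in parallel.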

The nature of assay [19]: ATG_GRE_CIS: Attagene CIS-FACTORIAL HepG2 Assay for human Glucocorticoid Response Elements (GRE) (AID 2282947). The following applies: HepG2 GRE cis-reporter, Attagene multiplex mRNA; actives raise or lower the signal. In outline: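 Reporter transcripts read by RT-PCR with capillary electrophoresis fluorescence after a 24 h chemical exposure of HepG2 cells transiently transfected with multiple cis-element reporter units. Gain or loss fitted against DMSO.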

Assay [20] can be described thus: ATG_TA_CIS: Attagene CIS-FACTORIAL HepG2 Assay for human TA Basal Promoter (AID 2282964). As to conditions: HepG2 Attagene CIS-factorial TA basal promoter reporter; actives raise or lower the signal. Put shortly: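 HepG2 cells transiently transfected with multiplexed cis-promoter reporter units, dosed 24 h. Reporter mRNA measured by RT-PCR, 6-FAM labelling, HpaI digestion and capillary electrophoresis; bidirectional fit versus DMSO baseline, serving as background control.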

Chain of X-box-binding protein 1 (Homo sapiens) (P17861 whole entry, looked up, the tested form may be a part): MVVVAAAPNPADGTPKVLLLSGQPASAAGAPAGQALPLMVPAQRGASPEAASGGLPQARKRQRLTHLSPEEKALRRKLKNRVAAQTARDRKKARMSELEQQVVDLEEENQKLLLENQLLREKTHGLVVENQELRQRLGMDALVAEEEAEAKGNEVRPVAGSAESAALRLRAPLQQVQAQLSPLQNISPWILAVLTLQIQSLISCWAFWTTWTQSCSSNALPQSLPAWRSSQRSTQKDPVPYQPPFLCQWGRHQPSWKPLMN
Chain of Cellular tumor antigen p53 (Homo sapiens) (P04637 whole entry, looked up): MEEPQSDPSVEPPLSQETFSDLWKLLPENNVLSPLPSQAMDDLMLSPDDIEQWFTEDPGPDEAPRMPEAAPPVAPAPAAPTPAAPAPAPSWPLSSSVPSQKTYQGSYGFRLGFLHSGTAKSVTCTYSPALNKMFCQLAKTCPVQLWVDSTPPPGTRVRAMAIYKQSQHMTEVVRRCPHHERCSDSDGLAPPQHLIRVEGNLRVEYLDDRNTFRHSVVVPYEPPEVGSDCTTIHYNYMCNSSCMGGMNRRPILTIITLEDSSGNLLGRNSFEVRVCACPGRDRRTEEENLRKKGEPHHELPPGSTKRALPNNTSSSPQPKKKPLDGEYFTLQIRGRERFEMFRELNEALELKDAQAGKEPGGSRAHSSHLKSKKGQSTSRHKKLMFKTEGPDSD
Chain of Signal transducer and activator of transcription 3 (Homo sapiens) (P40763 whole entry, looked up): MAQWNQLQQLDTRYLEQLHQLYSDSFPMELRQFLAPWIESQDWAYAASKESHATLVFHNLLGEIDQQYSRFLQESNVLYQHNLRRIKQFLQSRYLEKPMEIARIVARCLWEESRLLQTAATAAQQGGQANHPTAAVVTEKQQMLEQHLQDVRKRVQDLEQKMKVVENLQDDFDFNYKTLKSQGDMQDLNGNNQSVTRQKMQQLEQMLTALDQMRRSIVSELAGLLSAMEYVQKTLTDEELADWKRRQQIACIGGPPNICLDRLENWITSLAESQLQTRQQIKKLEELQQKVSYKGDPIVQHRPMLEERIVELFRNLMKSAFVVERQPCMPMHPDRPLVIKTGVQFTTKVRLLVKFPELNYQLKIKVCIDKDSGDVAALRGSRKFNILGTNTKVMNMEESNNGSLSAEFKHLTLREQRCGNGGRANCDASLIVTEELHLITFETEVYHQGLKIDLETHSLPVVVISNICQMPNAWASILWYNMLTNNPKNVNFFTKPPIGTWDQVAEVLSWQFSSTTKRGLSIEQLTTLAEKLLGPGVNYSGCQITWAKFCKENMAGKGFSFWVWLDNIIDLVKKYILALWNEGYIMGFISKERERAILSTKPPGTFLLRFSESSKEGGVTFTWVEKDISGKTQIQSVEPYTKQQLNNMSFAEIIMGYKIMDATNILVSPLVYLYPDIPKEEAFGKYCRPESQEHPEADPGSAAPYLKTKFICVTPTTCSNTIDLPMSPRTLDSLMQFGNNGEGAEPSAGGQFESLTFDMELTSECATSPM
Chain of Hypoxia-inducible factor 1-alpha (Homo sapiens) (Q16665 whole entry, looked up): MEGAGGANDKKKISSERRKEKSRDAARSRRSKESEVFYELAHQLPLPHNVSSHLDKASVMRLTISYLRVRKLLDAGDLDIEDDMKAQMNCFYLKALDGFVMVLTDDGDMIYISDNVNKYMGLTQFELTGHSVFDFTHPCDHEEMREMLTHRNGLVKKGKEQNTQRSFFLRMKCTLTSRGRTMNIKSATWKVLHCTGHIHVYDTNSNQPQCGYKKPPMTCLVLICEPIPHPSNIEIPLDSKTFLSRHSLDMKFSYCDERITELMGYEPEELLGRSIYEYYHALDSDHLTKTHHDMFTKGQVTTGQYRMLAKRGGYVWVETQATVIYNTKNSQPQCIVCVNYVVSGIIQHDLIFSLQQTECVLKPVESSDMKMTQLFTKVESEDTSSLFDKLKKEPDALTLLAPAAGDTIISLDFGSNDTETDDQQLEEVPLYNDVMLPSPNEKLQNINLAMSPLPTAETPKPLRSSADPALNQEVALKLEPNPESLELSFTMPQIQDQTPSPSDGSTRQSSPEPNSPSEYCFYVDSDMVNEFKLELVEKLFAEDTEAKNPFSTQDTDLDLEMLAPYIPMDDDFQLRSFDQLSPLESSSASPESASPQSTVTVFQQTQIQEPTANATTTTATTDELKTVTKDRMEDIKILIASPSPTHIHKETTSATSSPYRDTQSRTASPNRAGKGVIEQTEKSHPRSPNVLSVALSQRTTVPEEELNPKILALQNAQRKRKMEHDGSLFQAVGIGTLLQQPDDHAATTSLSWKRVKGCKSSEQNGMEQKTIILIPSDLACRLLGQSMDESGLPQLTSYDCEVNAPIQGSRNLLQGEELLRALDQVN
Chain of Aryl hydrocarbon receptor (Homo sapiens) (P35869 whole entry, looked up): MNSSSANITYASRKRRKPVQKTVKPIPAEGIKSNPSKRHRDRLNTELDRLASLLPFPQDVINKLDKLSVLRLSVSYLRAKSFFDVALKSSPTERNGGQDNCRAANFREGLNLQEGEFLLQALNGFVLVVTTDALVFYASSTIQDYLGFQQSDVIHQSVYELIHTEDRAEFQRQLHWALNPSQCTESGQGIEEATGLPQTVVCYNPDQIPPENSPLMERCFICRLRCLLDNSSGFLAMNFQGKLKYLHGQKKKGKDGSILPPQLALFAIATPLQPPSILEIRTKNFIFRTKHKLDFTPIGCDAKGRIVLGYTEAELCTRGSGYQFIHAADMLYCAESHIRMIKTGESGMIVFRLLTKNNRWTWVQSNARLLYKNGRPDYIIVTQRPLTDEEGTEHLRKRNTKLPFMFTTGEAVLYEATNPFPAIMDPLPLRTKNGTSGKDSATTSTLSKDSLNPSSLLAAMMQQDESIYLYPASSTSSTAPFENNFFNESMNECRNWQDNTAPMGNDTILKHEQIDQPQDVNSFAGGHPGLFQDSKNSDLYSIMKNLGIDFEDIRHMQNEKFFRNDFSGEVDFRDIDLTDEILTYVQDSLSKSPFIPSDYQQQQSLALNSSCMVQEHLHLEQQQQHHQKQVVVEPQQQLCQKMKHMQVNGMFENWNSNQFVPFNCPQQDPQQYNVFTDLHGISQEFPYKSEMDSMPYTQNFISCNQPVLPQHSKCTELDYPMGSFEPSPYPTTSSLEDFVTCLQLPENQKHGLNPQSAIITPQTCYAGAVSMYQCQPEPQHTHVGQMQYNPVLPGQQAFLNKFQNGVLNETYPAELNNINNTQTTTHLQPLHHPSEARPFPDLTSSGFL
Chain of Transcription factor Sp1 (Homo sapiens) (P08047 whole entry, looked up): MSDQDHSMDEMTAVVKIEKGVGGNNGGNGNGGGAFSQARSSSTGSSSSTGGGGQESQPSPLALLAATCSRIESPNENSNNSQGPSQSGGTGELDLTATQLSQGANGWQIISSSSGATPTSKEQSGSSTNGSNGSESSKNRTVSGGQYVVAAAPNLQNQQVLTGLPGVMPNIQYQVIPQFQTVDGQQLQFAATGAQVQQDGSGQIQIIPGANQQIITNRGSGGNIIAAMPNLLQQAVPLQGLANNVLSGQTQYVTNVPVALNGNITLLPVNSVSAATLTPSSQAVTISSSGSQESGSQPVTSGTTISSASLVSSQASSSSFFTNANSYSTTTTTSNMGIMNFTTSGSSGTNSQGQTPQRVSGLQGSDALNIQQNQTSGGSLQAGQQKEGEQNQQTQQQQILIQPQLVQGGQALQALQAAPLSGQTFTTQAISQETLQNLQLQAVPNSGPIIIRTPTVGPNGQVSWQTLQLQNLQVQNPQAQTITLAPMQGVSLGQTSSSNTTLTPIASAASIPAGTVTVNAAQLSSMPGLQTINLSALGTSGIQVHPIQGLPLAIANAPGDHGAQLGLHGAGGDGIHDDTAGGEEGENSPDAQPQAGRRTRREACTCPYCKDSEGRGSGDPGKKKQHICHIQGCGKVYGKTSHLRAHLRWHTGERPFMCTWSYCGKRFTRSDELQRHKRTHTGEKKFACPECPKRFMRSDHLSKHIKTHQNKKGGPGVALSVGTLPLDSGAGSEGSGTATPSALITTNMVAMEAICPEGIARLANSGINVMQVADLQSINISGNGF
Chain of Transcriptional activator Myb (Homo sapiens) (P10242 whole entry, looked up): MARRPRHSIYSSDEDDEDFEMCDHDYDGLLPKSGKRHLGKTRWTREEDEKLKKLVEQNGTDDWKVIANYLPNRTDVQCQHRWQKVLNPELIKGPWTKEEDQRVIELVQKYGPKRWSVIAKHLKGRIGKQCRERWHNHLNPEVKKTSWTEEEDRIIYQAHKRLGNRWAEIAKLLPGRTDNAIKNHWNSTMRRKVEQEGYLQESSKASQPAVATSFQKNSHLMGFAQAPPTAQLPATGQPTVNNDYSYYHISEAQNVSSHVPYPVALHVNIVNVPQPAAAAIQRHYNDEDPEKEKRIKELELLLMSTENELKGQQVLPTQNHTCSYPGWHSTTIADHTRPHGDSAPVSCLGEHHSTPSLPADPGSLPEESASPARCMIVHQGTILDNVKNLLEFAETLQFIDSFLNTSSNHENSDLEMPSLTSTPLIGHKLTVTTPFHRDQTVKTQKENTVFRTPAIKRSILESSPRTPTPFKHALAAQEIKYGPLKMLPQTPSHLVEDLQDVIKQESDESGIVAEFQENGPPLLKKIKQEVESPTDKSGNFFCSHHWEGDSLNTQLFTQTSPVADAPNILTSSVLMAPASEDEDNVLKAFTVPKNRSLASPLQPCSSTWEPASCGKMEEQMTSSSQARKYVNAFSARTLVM
Chain of Myc proto-oncogene protein (Homo sapiens) (P01106 whole entry, looked up, the tested form may be a part): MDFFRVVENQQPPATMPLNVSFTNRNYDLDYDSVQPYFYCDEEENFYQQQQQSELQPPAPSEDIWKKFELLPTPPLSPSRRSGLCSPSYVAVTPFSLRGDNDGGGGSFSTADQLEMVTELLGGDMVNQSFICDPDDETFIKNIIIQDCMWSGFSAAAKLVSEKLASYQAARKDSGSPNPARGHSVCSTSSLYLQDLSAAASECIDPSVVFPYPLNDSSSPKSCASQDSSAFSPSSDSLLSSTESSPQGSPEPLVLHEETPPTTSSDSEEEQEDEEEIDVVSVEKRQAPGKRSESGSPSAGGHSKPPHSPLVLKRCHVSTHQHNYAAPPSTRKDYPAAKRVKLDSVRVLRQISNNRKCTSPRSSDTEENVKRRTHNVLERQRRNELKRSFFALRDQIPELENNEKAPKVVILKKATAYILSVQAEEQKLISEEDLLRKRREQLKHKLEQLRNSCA

In general, AC50 refers to the concentration at which the activity in the assay is half-maximal. As to `CCc1cccc(C)c1N(C(=O)CCl)[C@@H](C)COC`, the molecule was called inactive in assay [1], in assay [2], in assay [3], in assay [4], in [5] and in assay [6]. Also, the call in assay [7], in assay [9], in [10], in [11], in [12] and in assay [13] was inactive. The molecule was classed as inactive in assay [15], in assay [16] and in assay [18]. The concentration at half-maximal activity (AC50) in assay [8] was 2.13 µM (active); in assay [14], 7.39 µM (active); in assay [17], 27 µM (active).
Take `CCc1cc(C)cc(CC)c1-c1c(OC(=O)C(C)(C)C)n2n(c1=O)CCOCC2`: the result in assay [1], in assay [19], in [2], in [3], in assay [4] and in assay [20] was inactive. For the same molecule, the result in assay [5], in [6], in assay [7], in assay [8], in assay [9] and in assay [10] was inactive. Further, the outcome in assay [11], in assay [12], in [13], in assay [14], in assay [15] and in assay [16] was inactive. In addition, the molecule was classed as inactive in assay [17].
`CC(C)C(=O)Cl`: the molecule was classed as inactive in assay [1], in assay [19], in [2], in assay [3], in assay [4] and in [5]. In addition, the molecule was called inactive in [6], in assay [7], in assay [8], in [9], in assay [10] and in assay [11]. Also, the molecule was called inactive in assay [12], in assay [13], in assay [14], in assay [15] and in assay [16].
Consider `COC(=O)COc1ccc(Cl)cc1Cl`, for which the outcome in assay [2], in assay [4], in [20], in assay [5], in assay [6] and in [7] was inactive. Further, the outcome in [8], in [9], in [10], in [11], in assay [12] and in [13] was inactive. Further, the result in [14], in assay [15], in assay [16] and in assay [18] was inactive.
